# Experimental data: PubChem BioAssay AID1053115 (Broad Institute, 2014)
# Potency and affinity values are given separately. A number with no mark means an inactive call.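 How the source made its calls: active means cytotoxic compounds whose fitted half-maximal concentration is at most twice the top valid tested dose; inconclusive means flat curve showing 30 to 70% signal loss, or poor fit; inactive means the rest.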
# Assay: A549 cell cytotoxicity, dose response, cytotoxicity control, 24 h, CellTiter-Glo luminescence, cherry-picks (AID 1053115)
# Settings: A549 viability, CellTiter-Glo ATP luminescence; series mostly up to 30 µM; activity change, negative = cytotoxicity: at the top concentration
row,Structure (SMILES),"activity change, negative = cytotoxicity [%]"
1,C[C@H](O)C#Cc1ccc2c(c1)O[C@@H](CN(C)Cc1ccccc1)[C@H](C)CN([C@H](C)CO)S2(=O)=O,-12
2,C[C@H](O)C#Cc1ccc2c(c1)O[C@@H](CN(C)Cc1ccccc1)[C@H](C)CN([C@@H](C)CO)S2(=O)=O,17.4
3,C[C@H](CO)N1C[C@H](C)[C@@H](CN(C)S(=O)(=O)c2ccc(Cl)cc2)Oc2c(NS(=O)(=O)c3cn(C)cn3)cccc2C1=O,-6.4
4,C[C@@H]1CN([C@H](C)CO)S(=O)(=O)c2ccc(C#C[C@@H](C)O)cc2O[C@@H]1CN(C)Cc1ccc(-c2ccccc2)cc1,-21.6
5,C[C@@H](O)C#Cc1ccc2c(c1)O[C@H](CN(C)Cc1ccccc1)[C@@H](C)CN([C@@H](C)CO)S2(=O)=O,18.7
6,Cc1ccc(S(=O)(=O)N(C)C[C@H]2Oc3cc(C#Cc4ccncc4)ccc3S(=O)(=O)N([C@@H](C)CO)C[C@H]2C)cc1,-17.2
7,CN(C)C(=O)c1ccc(-c2cccc(-c3nc(C(=O)NC4CCCCC4)cc4c3[C@@H](CCO)N([S@](=O)C(C)(C)C)C4)c2)cc1,15.4
8,C[C@@H]1CN([C@H](C)CO)S(=O)(=O)c2ccc(C#C[C@@H](C)O)cc2O[C@@H]1CN(C)Cc1ccccc1,-5.16
9,C[C@@H]1CN([C@@H](C)CO)S(=O)(=O)c2ccc(C#C[C@@H](C)O)cc2O[C@@H]1CN(C)Cc1ccccc1,-0.41
10,C[C@@H]1CN([C@@H](C)CO)S(=O)(=O)c2ccc(C#C[C@@H](C)O)cc2O[C@H]1CN(C)Cc1ccccc1,-0.87
11,CN1c2ccc(C#Cc3cccnc3)cc2[C@H]2[C@H](CCN2C(=O)C2CCC2)[C@@H]1CO,8.82
